Bioassay records: PubChem BioAssay, National Center for Advancing Translational Sciences (NCATS)
Hits are enriched below; roughly 6.1% of the tested compounds scored in any of these assays.
D1 antag – antagonists of human D1 dopamine receptor; P21728; HEK293 TREx D1 cells, calcium flux, dopamine EC80; hits give low values; activity change, negative = inhibition, % at 10 µM; hit rate 3.2% among 360,000; AID 504652; in the data active = activity change below about -30%
Target sequence (P21728 whole entry, looked up): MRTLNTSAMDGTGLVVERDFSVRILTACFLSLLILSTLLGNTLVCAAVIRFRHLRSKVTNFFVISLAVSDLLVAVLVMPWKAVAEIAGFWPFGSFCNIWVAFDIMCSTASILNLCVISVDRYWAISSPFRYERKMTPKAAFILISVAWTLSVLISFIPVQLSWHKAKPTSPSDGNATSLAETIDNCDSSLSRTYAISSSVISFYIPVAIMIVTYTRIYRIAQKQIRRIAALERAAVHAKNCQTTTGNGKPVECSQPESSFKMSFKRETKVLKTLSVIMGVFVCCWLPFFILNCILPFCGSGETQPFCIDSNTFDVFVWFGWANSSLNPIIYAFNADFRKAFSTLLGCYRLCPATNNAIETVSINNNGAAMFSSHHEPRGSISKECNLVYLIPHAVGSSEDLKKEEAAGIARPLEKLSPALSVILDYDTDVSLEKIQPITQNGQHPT
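After overnight tetracycline induction at 30 C, force-coupled D1 HEK293 cells took up a no-wash calcium dye at room temperature. Compounds were added and monitored 180 s, and the response to EC80 dopamine was then recorded.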
DRD3 agonist – activates the human D3 dopamine receptor; P35462; D3R DiscoveRx beta-arrestin cells, luminescence, 90 min; max activation, %; hit rate 0.58% among 410,000; AID 652048; in the data active = max activation above about 30%
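Agonist mode: compounds and dopamine controls were applied to plated cells for 90 min at 37 degrees C after an overnight attachment at 1500 cells/well. Luminescent read-out followed 30 - 60 minutes at room temperature with DiscoveRx detection reagent.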
DRD3 antagonist – antagonists of human D3 dopamine receptor | D3R cells, DiscoveRx beta-arrestin luminescence, antagonist mode; hits give low values | hit rate 2.5% among 360,000 | AID 652054 | P35462 | max response, negative = inhibition, %; in the data active = max response below about -50%; inconclusive = no clear call, values can overlap the other calls
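Cells expressing the human receptor were seeded at 1500 cells/well, incubated overnight at 37 degrees C in 5% CO2, then exposed to library compounds with dopamine controls for 90 minutes at 37 degrees C before luminescent detection.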
D1 ag – human D1 receptor agonism. hit rate 1% among 360,000. HEK293 T-REx D1 cells, calcium flux, agonist mode. activation, % at 2 µM; in the data active = activation above about 30%
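Inducible HEK293 T-REx D1 cells, force-coupled to calcium signalling, were plated at 4000 cells/well with tetracycline and held overnight at 30 C. After no-wash calcium dye loading, compound-evoked calcium rise over 180 s flagged agonists.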
D1 potentiator – enhances dopamine response at the human D1 receptor | P21728 | HEK293 TREx D1 cells, calcium flux, dopamine EC20 potentiation | potentiation, % at 10 µM | hit rate 0.036% among 360,000 | AID 504651; in the data active = potentiation above about 30%
A number is an active result; - = inactive; ? = inconclusive; . = not tested or not shown.

SMILES	D1 antag	DRD3 agonist	DRD3 antagonist	D1 ag	D1 potentiator
COC(=O)c1sccc1S(=O)(=O)N(CC(=O)Nc1ccc(C)cc1)c1ccccc1	-	-	.	-	-
N=C(N)c1ccc(OCCCOc2ccc(C(=N)N)cc2Br)c(Br)c1	.	-	.	.	.
COc1cccc(C(=O)NCC(=O)NCc2cc(=O)n(C)c(=O)n2C)c1	-35.7	-	-	-	-
CC(Sc1ccc(Cl)cc1)C(=O)N(C)CC(=O)Nc1ccc(N2CCOCC2)cc1 (centres undefined)	-	-	-	-	-
O=C(Nc1ccc(C(=O)O)cc1)/C(=C\C=C\c1ccccc1)NC(=O)c1ccccc1Cl	-	-	-	-	-
CC1(c2ccc3noc(-c4ccccc4)c3c2)OCCO1	-	-	-	-	-
Cc1ccc(-n2nnc(-c3nsc(NC(=O)c4ccccc4C)n3)c2C)cc1Cl	-	-	.	-	-
Fc1ccc(N2CCN(C3=Nc4cccc5cccc3c45)CC2)cc1	-44	-	-	-	-
CCN(CC)CCNC(=O)c1ccc(NC(=O)c2cccc(S(=O)(=O)N3CCCCCC3)c2)cc1	.	-	-	.	.
CCOC(=O)C1=C(CSc2nccn2C)NC(=O)NC1c1cc(C)ccc1C (centres undefined)	-	-	-	-	-
N#Cc1cn(CC(=O)N2CCc3ccccc3C2)c2ccccc12	-	-	-53.3	-	-
Cc1ccc(CNc2ccc(O)cc2)cc1	-	-	-53.5	-	-
COc1ccc(S(=O)(=O)NN(C)C(=O)c2nn(-c3ccccc3)ccc2=O)cc1	-	-	-	-	-
O=C(NCc1ccco1)c1ccc2c(c1)N(Cc1ccc(Cl)cc1)CCS2	-37	-	-	-	-
CC(=O)N1CCc2cc(CNC(=O)Nc3ccccc3C(F)(F)F)ccc21	-	-	.	-	-
COc1ccccc1NC(=S)NNC(=O)c1nn(C)c(C)c1Br	-	-	-	-	-
CCCCn1c(/C=C/c2ccco2)nc2ccccc21	-	-	-	30.4	-
COc1ccc(N2CCN(C(=O)c3cnc(SC)nc3C)CC2)cc1	-63	-	.	-	-
CCN(CC)CCNC(=O)c1ccc(NC(=O)c2ccc(Cl)c(S(=O)(=O)N3CCCCCC3)c2)cc1	-47	-	?	-	-
O=C(/C=C/c1ccc(F)cc1)NC(Cc1c[nH]c2ccccc12)C(=O)O (centres undefined)	-	-	-	-	-
c1ccc(Cc2ccc(OCCCNC3CCCC3)cc2)cc1	-	.	.	56	-
CSC(=NCc1ccco1)NC#N	-34	-	-	-	-
CCc1ccc(-c2[nH]nc3nc(-c4ccc(OC)cc4)cc(C(=O)NCCCOC)c23)cc1	-	-	.	-	-
O=C(/C=C/c1cccs1)NCc1cccs1	.	-	-	.	.
c1ccc(CNCc2nnc(-c3cc4ccccc4[nH]3)o2)cc1	-	.	.	-	-
SMILES	D1 antag	DRD3 agonist	DRD3 antagonist	D1 ag	D1 potentiator
Cc1ccc(NC(=O)CN(C)C(=O)/C=C/c2ccc3c(c2)OCO3)cc1	-	-	-	-	-
Cc1ccc(S(=O)(=O)N2CCc3cc(C(=O)NCCc4ccccc4)ccc32)cc1	-	63.9	.	-	-
Cc1cc(C)c(C(N)=O)c(SCC(=O)c2ccc(Cl)cc2)n1	.	-	-60	.	.
CCOC(=O)CC1C(=O)NCCN1C(=O)c1ccc(C)cc1 (centres undefined)	-	-	-	-	-
CCN(CC)C(=O)c1sc2nc(-c3cccs3)cc(-c3cccs3)c2c1N	-	-	-	-	-
CCOC(=O)/C(=C\c1cccnc1)C(=O)c1cc(C(C)=O)c(Nc2ccccc2)s1	-	-	-130	-	-
CSc1nc(NCc2ccccc2)c2c3c(sc2n1)CN(C)CC3	-	-	-76.0	-	-
OC(COc1ccc2c(c1)OCO2)CN1CCN(c2ccccc2)CC1 (centres undefined)	-	-	-63.3	-	-
CCc1ccccc1NC(=O)C1CCCN(c2ncnc3onc(C)c23)C1 (centres undefined)	-	-	.	-	-
O=C(Nc1ccc2c(c1)OCCO2)C(c1cc2ccccc2o1)N1CCN(C/C=C/c2ccccc2)CC1 (centres undefined)	.	-	-111	.	.
S=C(Nc1cccc(Cl)c1Cl)NC1CCN(Cc2ccccc2)CC1	-	-	-90	-	-
CCOC(=O)c1[nH]c2c(c1Cc1ccccc1)C(=O)CC(c1ccc(C(C)(C)C)cc1)C2 (centres undefined)	-	-	.	-	-
NC1=CC(=O)c2cccc3cccc1c23	-	.	.	-	-
N#Cc1ccccc1NS(=O)(=O)c1ccc(N2CCCCS2(=O)=O)cc1	-	-	.	-	-
Cn1c(NC(=O)c2cc(Br)ccc2Cl)cc(=O)n(C)c1=O	-	-	-	32.8	-
Cc1ccc(-n2c(SCc3ccccc3)nc3c([nH]c4ccccc43)c2=O)cc1	-33.4	-	.	-	-
N#C/C(=C\c1ccc(O)c(O)c1)C(=O)NCCCc1ccccc1	-	-	-80	-	-
CCc1nc2c(OCc3ccc(Cl)cc3Cl)cccn2c1N(C=O)Cc1ccc(OC)cc1	.	-	-	.	.
O=C(NCc1ccccc1)c1ccc(N2CCC3(CC2)CC(c2ccc(Cl)cc2)=NO3)c([N+](=O)[O-])c1	-	-	-63.3	-	-
Cc1sc2ncn(CC(=O)Nc3cccc(C(F)(F)F)c3)c(=O)c2c1S(=O)(=O)N1CCC(C)CC1	-	-	.	-	-
CCCCNC(=O)C1CCCN(Cc2nc(-c3ccc(Cl)cc3)oc2C)C1 (centres undefined)	-30.4	-	.	-	-
O=C(COc1cccc2cccnc12)NCC(F)(F)F	-	-	-	-	-
CSc1ccc(CN2C(=O)C(F)(F)Oc3c(C(C)=O)cccc32)cc1	.	-	-	.	.
COC(=O)c1ccc(C)c(NC(=O)c2ccc(CN3CCc4ccccc4C3)cc2)c1	-	-	-92	-	-
CC1(Oc2cccc(F)c2)CCN(Cc2ccc(-c3ccccn3)cc2)C1 (centres undefined)	.	-	-67.2	.	.
SMILES	D1 antag	DRD3 agonist	DRD3 antagonist	D1 ag	D1 potentiator
Cc1cc(C)cc(NC(=O)CCNC(=O)c2ccc([N+](=O)[O-])cc2)c1	-	-	-	-	-
O=C(Nc1ccccc1)N1CCN(c2nc(-c3ccccc3)ns2)CC1	-	35.5	-	-	-
CCC(Sc1nc(C)cc(C)n1)C(=O)O (centres undefined)	-	-	-	-	-
C[C@H](NC(=O)c1nc[nH]c1C(=O)N[C@H](C)c1ccccc1)C(=O)OCc1ccccc1	-33	-	-	-	-
CCCCN(C)C(=O)c1nc2ccccn2c1CNCCCn1ncc2ccccc21	-	-	-76.7	-	-
COC(=O)c1sc(NC(=O)c2c(C)noc2C)nc1C	-33	-	-	-	-
Cc1noc(C)c1S(=O)(=O)N(CC(=O)Nc1ccc(C(F)(F)F)cc1)c1ccc(C(C)C)cc1	-	-	.	-	-
CN(Cc1ccccc1)C(=O)c1cccc(N2C(=O)C3CC=CCC3C2=O)c1 (centres undefined)	-	-	-	-	-
Cc1cc(N2CCOCC2)ccc1/C=C\[N+](=O)[O-]	-	-	-	47	-
Oc1ccc(Cl)cc1CNCc1ccc(Cl)cc1	-	-	?	-	-
